PubChem BioAssay AID651551 (Sanford-Burnham Center for Chemical Genomics, 2012)

target: PEG-3 (UniProt Q6IN02); assay: GAPDH versus PEG-3 reporter suppression – cell-based, luminescence, counter-screen for PEG-3 promoter inhibitor project, SAR follow-up (AID 651551); conditions: HeLa PEG-Prom / GAPDH luciferase reporter, 6 or 24 h, run 2, 24 h; at 99 µM (top of the series)

Row | Structure (SMILES) | inhibition % (higher = more inhibition) [%]
1 | COc1ccc(Cl)cc1Nc1nc(-c2sc(NC(=O)c3ccccc3)nc2C)cs1 | 76.3
2 | O=C(Nc1nc(-c2ccccc2)cs1)c1nn(-c2ccccc2)c(=O)c2ccccc12 | 21.2
3 | CCCn1nc(C(=O)Nc2nc3ccccc3s2)c2ccccc2c1=O | 18.4
4 | Cc1cc(NC(=O)c2cccc(C)c2C)n(-c2nc3ccccc3[nH]2)n1 | 24
5 | Cc1cc(NC(=O)c2ccccc2C(F)(F)F)n(-c2nc3ccccc3[nH]2)n1 | 91.9
6 | CCCn1nc(C(=O)Nc2nc(-c3ccncc3)cs2)c2ccccc2c1=O | 40.8
7 | Cc1cc(NC(=O)c2ccccc2C)n(-c2nc3ccccc3[nH]2)n1 | 11.5
8 | CCn1nc(C(=O)Nc2nc(-c3ccccn3)cs2)c2ccccc2c1=O | 53.3
9 | Cc1nc(NC(=O)c2ccccc2)sc1-c1csc(Nc2ccccc2)n1 | 63.3
10 | Cc1cc(NC(=O)c2ccccc2)n(-c2nc3ccccc3[nH]2)n1 | -13.6
11 | O=C(Nc1nc2ccccc2s1)c1nn(-c2ccccc2)c(=O)c2ccccc12 | -4.01
12 | O=C(Nc1nccs1)c1nn(-c2ccccc2)c(=O)c2ccccc12 | 49.2
13 | Cc1nc(NC(=O)c2ccccc2)sc1-c1csc(Nc2cccc(Cl)c2C)n1 | -15.2
14 | COc1ccccc1Nc1nc(-c2sc(NC(=O)c3ccco3)nc2C)cs1 | 10
15 | COCCCNC(=O)c1ccc(Cn2c(=O)c3ccccc3n(Cc3ccccc3C#N)c2=O)cc1 | 54.9
16 | Cc1nc(NC(=O)c2ccccc2)sc1-c1csc(Nc2ccccc2Cl)n1 | -54.5
17 | CCCn1nc(C(=O)Nc2nc(-c3ccccn3)cs2)c2ccccc2c1=O | 44.6
18 | COc1ccc(-n2nc(C(=O)NCC(=O)Nc3cc(OC)c(OC)c(OC)c3)c3ccccc3c2=O)cc1OC | 40.8
19 | CCn1cc(C(=O)NCc2ccco2)c(=O)c2cc(S(=O)(=O)N3CCCC3)ccc21 | 24
20 | Cc1ccc(Cl)cc1Nc1nc(-c2sc(NC(=O)c3ccco3)nc2C)cs1 | 1.6
21 | COc1ccc(-n2nc(C(=O)NCC(=O)Nc3ccc(OC)c(OC)c3)c3ccccc3c2=O)cc1 | 35.2
22 | COc1ccc(-n2nc(C(=O)NCC(=O)Nc3cccc(OC)c3)c3ccccc3c2=O)cc1 | 21.2
23 | Cc1cc(NC(=O)c2ccccc2)n(-c2nc3ccccc3n2C)n1 | 12.8
